# PubChem BioAssay
# This is one part of the list. The source made the active and inactive calls.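 The calls were made as follows: active = mean inhibition over triplicates exceeding the hit threshold derived in the original primary screen (cut at about 11% in these data); inactive = the rest.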
# Assay: reduced OD of V66 E. coli with T4 gene 2 phage – absorbance, RecBCD inhibitor project, confirmation (AID 651982)
# Conditions: E. coli V66 + T4 2- phage, growth OD; at 11.9 µM; stronger effect = higher value
row,SMILES,inhibition
1,CCCCC(=O)NC(c1ccc(OC)c(OC)c1)c1ccc2cccnc2c1O (configuration not stated),13.9% (active)
2,CCNC(=S)N(CCc1c(C)[nH]c2ccc(C)cc12)Cc1ccco1,-0.28% (inactive)
3,CC1(C(=O)NS(=O)(=O)c2ccccc2)CCN1C(=O)C/C=C/c1ccccc1 (configuration not stated),-4.38% (inactive)
4,NC1=NC(=O)C(Cc2cccc(Cl)c2Cl)S1 (configuration not stated),0.33% (inactive)
5,CCn1cc(C(=O)NCCO)c(=O)c2cc(F)c(N3CCN(C)CC3)cc21,103% (active)
6,CCN1CCN(C(=O)N[C@@H](C(=O)N[C@@H]2C(=O)N3C(C(=O)O)=C(CSc4nnnn4C)CS[C@H]23)c2ccc(O)cc2)C(=O)C1=O,99.8% (active)
7,C=CCNC(=O)CSc1nc2sc(C)c(C)c2c(=O)[nH]1,-1.59% (inactive)
8,S=C(NCC1COc2ccccc2O1)Nc1ccc(Br)cc1 (configuration not stated),4.21% (inactive)
9,CC(=O)NC(c1cccs1)c1cc(Br)c2cccnc2c1O (configuration not stated),10.7% (inactive)
10,Cc1ccc(NC(=O)Nc2nnc(-c3ccncc3)s2)cc1,2.33% (inactive)
11,CCN1CCN(c2nc(Nc3cc(OC)ccc3OC)nc(Nc3cc(OC)ccc3OC)n2)CC1,-0.69% (inactive)
12,C=CCn1c(=O)c(C(=O)NCc2ccc3c(c2)OCO3)c(O)c2ccccc21,4.97% (inactive)
13,CC(C)(C)C(=O)Nc1c(Br)c(C2CC2)nn1-c1ccccc1,-0.86% (inactive)
14,O=C1c2ccccc2C2=Nc3ccccc3SC(c3ccccc3F)C12 (configuration not stated),8.51% (inactive)
15,Cc1ccc(-c2cnc(C(O)c3cc(Cl)cc(Cl)c3)[nH]2)cc1 (configuration not stated),12.2% (active)
16,CC1=C(C/C=C(\C)CCCC(C)CCCC(C)CCCC(C)C)C(=O)c2ccccc2C1=O (configuration not stated),0.32% (inactive)
17,COc1cccc(C(O)c2ncc(-c3ccc4ccccc4c3)[nH]2)c1 (configuration not stated),7.6% (inactive)
